Compound activity deposited in PubChem by National Center for Advancing Translational Sciences (NCATS).
TbPYK inhibitor = blocks Trypanosoma brucei pyruvate kinase; TbPYK enzyme, Kinase-Glo Plus ATP luminescence, 45 min; Potency, µM (top dose mostly 76.8 µM), inactives show at the top dose activity, negative = inhibition, most hits filed as inhibitors; 410,000 compounds, 0.12% hits; AID 624173; also: potency is read from the fitted curve at half-maximal effect; nearly all actives have a fitted effect of over 50% in size
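Activity of T. brucei pyruvate kinase was followed by Kinase-Glo Plus luminescence after the enzyme reacted 45 min at room temperature with 130 uM ADP (final) and substrate. Test compounds were added before ADP at multiple concentrations.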
VACV Venus inh = vaccinia inhibition (Venus reporter) | Potency, µM (top dose mostly 36.5 µM), for the others: at the highest dose activity change, negative = inhibition, hits mostly inhibitors | AID 720580 | 330,000 compounds, 0.46% hits | Vaccinia virus Venus reporter expression, fluorescence; calls by dose curve; tested in A549 cells; also: potency is read from the fitted curve at half-maximal effect; nearly all actives have a fitted effect of over 30% in size
LmPK inhibitor = blocks Leishmania mexicana pyruvate kinase activity. Q27686. purified LmPK, Kinase-Glo ATP luminescence, 1 h. Potency, µM (titrated, usually from 57.5 µM), inactives show top-dose activity change, negative = inhibition, hits mostly inhibitors. 290,000 compounds, 0.37% hits; also: potency is read from the fitted curve at half-maximal effect
Target sequence (Q27686 whole entry, looked up): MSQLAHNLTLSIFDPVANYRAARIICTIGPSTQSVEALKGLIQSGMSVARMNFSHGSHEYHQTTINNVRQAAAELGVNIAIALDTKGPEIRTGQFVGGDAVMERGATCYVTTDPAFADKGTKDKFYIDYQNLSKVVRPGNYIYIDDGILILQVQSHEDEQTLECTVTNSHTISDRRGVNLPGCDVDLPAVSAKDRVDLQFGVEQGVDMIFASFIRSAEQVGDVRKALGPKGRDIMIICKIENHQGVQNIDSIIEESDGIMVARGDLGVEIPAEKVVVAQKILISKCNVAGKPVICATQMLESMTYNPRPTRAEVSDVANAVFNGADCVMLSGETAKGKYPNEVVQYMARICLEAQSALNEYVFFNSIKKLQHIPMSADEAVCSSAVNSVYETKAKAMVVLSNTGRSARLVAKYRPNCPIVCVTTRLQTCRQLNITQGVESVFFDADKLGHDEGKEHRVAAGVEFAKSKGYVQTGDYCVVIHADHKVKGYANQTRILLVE
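Screened at intermediate enzyme activity to detect both inhibitors and activators: LmPK at 0.1 nM, with a 0.5 nM enzyme column as activation reference. PEP 0.5 mM, ADP 0.1 mM; ATP detected by luminescence after 1 h.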
Vaccinia mCherry = inhibitors of vaccinia virus infection (mCherry reporter signal). Vaccinia virus mCherry reporter infection, fluorescence. Potency, µM (series often up to 36.5 µM), without a hit: top-dose activity change, negative = inhibition, most hits filed as inhibitors. 310,000 compounds, 0.63% hits; calls by dose curve; tested in A549 cells; also: potency is read from the fitted curve at half-maximal effect; nearly all actives have a fitted effect of over 35% in size
HCMV inh = blocks human cytomegalovirus replication; HFF cells, HCMV-luciferase reporter, 72 h; hits give low values; activity change, negative = inhibition, % at 57.5 µM; 410,000 compounds, 4.5% hits; in the data active = activity change below about -60%; inconclusive = no clear call, values can overlap the other calls; inactive = above about -39%
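Cell-based, HFFs, 1000 cells/well, 16 h 37C; cpds in DMSO + HCMV-luc, MOI 1 PFU/cell; 72 h 37C; OneGlo luminescence after 5 min RT; norm. to buffer vs Salinomycin 10uM.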
Active calls of the source: *; ! = a repeat was not active; [ ] = remark or other dose. An excerpt weighted towards active compounds, which were near 5% of everything screened. Unless noted, calls follow the shape of the dose curve; as a rule, active = well fitted curve in the direction sought with a large enough effect; inconclusive = small, poorly fitted or top-dose-only effect, or another doubt; inactive = no such curve, though single readings can be large; an effect the other way counts as inactive or inconclusive. % is scaled to controls: 0 for no effect and ±100 for the full control effect.

CCOc1ccc(CC(=O)OCn2nnc3ccccc3c2=O)cc1 was read as TbPYK inhibitor -3.3%, VACV Venus inh -20.9%, LmPK inhibitor 1.1%[11.5 µM], Vaccinia mCherry -1.2% and HCMV inh -9.6.
CN1CCN(c2nc(-c3ccccn3)nc3ccccc23)CC1 was read as TbPYK inhibitor 4.8%, LmPK inhibitor -3.8% and HCMV inh -16.3.
Screening Cn1c(=O)n(Cc2ccc(F)cc2)c(=O)c2c1nc1n2CCCN1C1CCCCC1 returned TbPYK inhibitor 2.8%, VACV Venus inh -8.6%, LmPK inhibitor -0.9%, Vaccinia mCherry -13.9% and HCMV inh -67.1*.
For S=c1[nH]nc(-c2ccco2)n1C1CCCCC1 the results were TbPYK inhibitor inconclusive, VACV Venus inh -10.9%, LmPK inhibitor 25.1µM*, Vaccinia mCherry -12.7% and HCMV inh -33.1.
COc1ccc(CN(C)C(=O)CNC(=O)c2sc3ccccc3c2Cl)c(OC)c1OC was read as TbPYK inhibitor 4.7%, VACV Venus inh -14.8%, Vaccinia mCherry inactive and HCMV inh -4.4.
Cc1cc2oc(=O)cc(CN3CCCc4ccccc43)c2cc1C was read as TbPYK inhibitor -0.7%, VACV Venus inh 2.1%, LmPK inhibitor 0.0%, Vaccinia mCherry -10.4% and HCMV inh 42.3.
For Cc1ccc(C)c(NC(=O)C(Cc2ccccc2)N2Cc3ccccc3C2=O)c1 (stereo not given) the results were TbPYK inhibitor 8.8%, VACV Venus inh -6.5%, Vaccinia mCherry -15.1% and HCMV inh -89.8*.
`O=c1c2c(nc3c(-c4ccccc4)c[nH]n13)CCC2` gave TbPYK inhibitor 5.8%, VACV Venus inh -22.4%, LmPK inhibitor -0.2%, Vaccinia mCherry -7.1% and HCMV inh -16.2.
Screening Cc1sc(NC(=S)NC(=O)CCc2ccccc2)c(C(N)=O)c1C returned TbPYK inhibitor -5.3%, VACV Venus inh inconclusive, LmPK inhibitor 0.6%, Vaccinia mCherry inconclusive and HCMV inh -82.8*.
For COc1ccc(C2Nc3ccccc3C(=O)N2Cc2ccco2)cc1COc1ccc(NC(C)=O)cc1 (stereo not given) the results were TbPYK inhibitor -8.4%, VACV Venus inh -18.7%, LmPK inhibitor 5.4%, Vaccinia mCherry -7.5% and HCMV inh -61.9*.
CC[C@]12c3[nH]c4ccccc4c3CCN1C(=O)C(CC(=O)NCCN1CCOCC1)C[C@@H]2C(=O)N1CCN(C(=O)c2ccco2)CC1 (stereo not given in full) was read as TbPYK inhibitor 14.4%, VACV Venus inh -5.9%, Vaccinia mCherry inactive and HCMV inh 8.5.
Screening CC(=O)N(C)CC#CCN1CCCC(CO)C1 (stereo not given) returned TbPYK inhibitor -0.7% and HCMV inh -60.7*.
COc1ccc(OC)c(-n2nnnc2SCC(=O)Nc2ccc(C(=O)N3CCCCC3)cc2)c1 was read as TbPYK inhibitor -4.9%, VACV Venus inh -26.2%, LmPK inhibitor 3.1%, Vaccinia mCherry -20.3% and HCMV inh -64.1*.
For COc1cc2c(cc1NC(=O)c1cccc([N+](=O)[O-])c1)oc1ccccc12 the results were TbPYK inhibitor 0.8%, VACV Venus inh -30.0%, LmPK inhibitor 5.5% and HCMV inh inconclusive.
For Nn1c(-c2ccco2)n[nH]c1=S the results were TbPYK inhibitor -21.5%, VACV Venus inh 2.2%, LmPK inhibitor 4.3%, Vaccinia mCherry -11.3% and HCMV inh -16.8.
Fc1ccc(Nc2nc(SCc3ccccc3F)nc3ccccc23)cc1 was read as TbPYK inhibitor -1.4%, VACV Venus inh -9.1%, Vaccinia mCherry -9.6% and HCMV inh -85.7*.
For FC(F)Sc1nc2ccccc2[nH]1 the results were TbPYK inhibitor inconclusive, VACV Venus inh -2.4%, LmPK inhibitor -1.3%, Vaccinia mCherry -29.7% and HCMV inh 11.0.
For CNc1ccccc1C(C)(C)c1cc(-c2ccco2)n[nH]1 the results were TbPYK inhibitor -1.7%, VACV Venus inh -2.1%, LmPK inhibitor -7.0%, Vaccinia mCherry -4.5% and HCMV inh 2.9.
COc1ccc(S(=O)(=O)NCCc2ccccn2)cc1 was read as TbPYK inhibitor 5.6%, VACV Venus inh -14.3%, Vaccinia mCherry 0.0% and HCMV inh -39.2.
For CCCSc1nc2c(cnn2-c2ccccc2)c(=O)[nH]1 the results were TbPYK inhibitor -5.4%, VACV Venus inh -11.9%, LmPK inhibitor -1.5%, Vaccinia mCherry inactive and HCMV inh -23.3.
CCOC(=O)c1ccc(NC(=O)CC2Sc3ccc(C(F)(F)F)cc3NC2=O)cc1 (stereo not given) was read as TbPYK inhibitor -4.9%, VACV Venus inh inconclusive, Vaccinia mCherry inconclusive and HCMV inh -65.4*.
CC(=O)N1CCCc2cc(S(=O)(=O)N3CCCC(C(=O)N4CCN(c5ccccc5)CC4)C3)ccc21 (stereo not given) was read as TbPYK inhibitor -5.4%, VACV Venus inh inconclusive, LmPK inhibitor 4.4%, Vaccinia mCherry inconclusive and HCMV inh active!.
`CCCCN(C)CCCNC(=O)C1CCN(c2nc3ccc(CC)cc3s2)CC1` gave TbPYK inhibitor 3.2%, VACV Venus inh -10.9%, Vaccinia mCherry -4.0% and HCMV inh -107.9*.
`Cc1ccc(-n2c(-c3cnccn3)n[nH]c2=S)c(Br)c1` gave TbPYK inhibitor inconclusive, VACV Venus inh -4.8%, LmPK inhibitor 31.6µM*, Vaccinia mCherry -12.0% and HCMV inh 18.6.
`c1ccc(C2N3CCCN23)cc1` (stereo not given) gave TbPYK inhibitor -4.0%, VACV Venus inh -5.6%, LmPK inhibitor -0.1%, Vaccinia mCherry -5.8% and HCMV inh 39.5.
COc1ccc(-c2csc(NC(C)c3nc4cc(Cl)c(N5CCCCC5)cc4n3CCOCCO)n2)cc1 (stereo not given) was read as TbPYK inhibitor -5.0%, VACV Venus inh inconclusive, Vaccinia mCherry -15.4% and HCMV inh 8.8.
`CC(=O)OC1C(O)C(C)OC(OC2C(OC(=O)C3CCC4C(C3)OC3(CC(OC(=O)/C=C/c5ccccc5)C(C)CO3)C43CO3)OC(C)C(O)C2OC(C)=O)C1O` (stereo not given) gave TbPYK inhibitor -1.8%, VACV Venus inh 0.316µM*, Vaccinia mCherry inconclusive and HCMV inh -97.8*.
Screening COc1ccc(CCC(=O)Nc2ccc3c(c2)OCCO3)cc1 returned TbPYK inhibitor 2.4%, VACV Venus inh -17.6%, LmPK inhibitor 1.8%, Vaccinia mCherry -5.1% and HCMV inh -6.2.
`Cc1ncc(CO)c(CN)c1O` gave TbPYK inhibitor 1.2%.
For NS(=O)(=O)c1cccc(NC(=O)c2ccc(NS(=O)(=O)c3cccc([N+](=O)[O-])c3)cc2)c1 the results were TbPYK inhibitor 2.4%, VACV Venus inh -23.6%, Vaccinia mCherry -10.6% and HCMV inh -75.4*.
